# About 79,000 compounds went through this panel and 15% of them were active in at least one assay; those are over-represented in the sample as a whole. Values without a mark were called inactive. The source made the active and inactive calls. Cut-off read from the data, not from the text of the source: active = growth inhibition above about 70%; inactive = the rest.
# What was measured:
# [1] = NCI Yeast Anticancer Drug Screen. Data for the rad50 strain (AID 155);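 note: 0% = growth of vehicle-only cultures of the same strain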; conditions: S. cerevisiae rad50 strain growth inhibition; at 50.0 µM; active compounds read high
# In short: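 Compounds were tested on a yeast strain with an engineered DNA damage repair alteration; the reported value is growth inhibition normalised to vehicle treatment.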
# [2] = NCI Yeast Anticancer Drug Screen. Data for the mec2-1 strain (AID 157); conditions: S. cerevisiae mec2-1 strain, at 50.0 µM, active compounds read high
# In short: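 Each compound was tested on mec2-1 yeast, a strain altered in DNA damage repair or cell cycle control. Growth inhibition is reported relative to vehicle.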
# [3] = NCI Yeast Anticancer Drug Screen. Data for the sgs1 mgt1 strain (AID 161);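 note: 0% = growth of cultures given vehicle only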; conditions: S. cerevisiae sgs1 mgt1 strain, at 50.0 µM, active compounds read high
# In short: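 Inhibition of yeast growth, normalised to vehicle-treated controls, is reported for a strain bearing genetic alterations in DNA damage repair.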
# [4] = NCI Yeast Anticancer Drug Screen. Data for the cln2 rad14 strain (AID 165);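 note: 0% = growth equal to vehicle treated cultures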; conditions: S. cerevisiae cln2 rad14 strain, at 50.0 µM, active compounds read high
# In short: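 Test compounds were added to cln2 rad14 yeast cultures; inhibition of growth was then determined by comparison with vehicle treatment.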
# [5] = NCI Yeast Anticancer Drug Screen. Data for the bub3 strain (AID 167); conditions: S. cerevisiae bub3 mutant strain, at 50.0 µM, active compounds read high
# In short: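 Growth of a checkpoint-deficient yeast mutant is measured after compound exposure. Values represent inhibition relative to vehicle.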
# [6] = NCI Yeast Anticancer Drug Screen. Data for the mlh1 rad18 strain (AID 175); conditions: S. cerevisiae mlh1 rad18 strain growth inhibition; at 50.0 µM; active compounds read high
# In short: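 Inhibition values reflect reduced growth of mutant yeast versus vehicle-treated controls following compound exposure; the mutations affect DNA damage repair.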
Compound,growth inhibition [1],growth inhibition [2] [%],growth inhibition [3],growth inhibition [4] [%],growth inhibition [5],growth inhibition [6] [%]
BrCCCC1OCCO1,93.8% (active),53,85.8% (active),43.5,73.4% (active),60.2
COC(=O)c1cc(C)n(C)c(=O)c1CNS(=O)(=O)c1ccc(C)cc1,-1.25%,6.45,0.85%,-6,-2.8%,-12.3
COC(=O)C(=O)C(C(=O)C=C(C)C)c1nc2n(c1O)C(=N)N=N2 (centres undefined),13.2%,20.9,14.3%,-1.75,13.1%,17.4
O=C1C2CCCC3CCCC(C(=O)N1NC1CCCCC1)C32 (centres undefined),39.4%,28.6,27.9%,29.7,53.4%,49

# From PubChem BioAssay (NCI)
